Compounds without any hit were thinned out: in the full panel of roughly 79,000, 15% have a hit. Activity calls are given as the source filed them. No stated cut-off is given here; in the data, active means growth inhibition above about 70%; inactive means the rest. Where a SMILES comes first, the peptide text is derived from it. [ ]: non-standard residue; d: D form. The star is where a group is joined. ξ: configuration not given here. Cbz = O=C(OCc1ccccc1)*; ξP = O=C(O)C1CCCN1
Test: NCI Yeast Anticancer Drug Screen. Data for the bub3 strain (AID 167)
Settings: S. cerevisiae bub3 mutant strain, at 50.0 µM, stronger effect = higher value
Description: Growth inhibition of yeast strains with defined genetic alterations is measured as a screen for potential anti-cancer activity. Selected strains with alterations in DNA damage repair or cell cycle control were exposed to compounds and growth inhibition was measured relative to vehicle treated controls. The strain used in this assay is bub3

Structure (SMILES)	growth inhibition
Cc1ccc(OC(=O)NC(C)(C)C)cc1	11.8% (inactive)
O=C(O)c1ccccc1SC(Sc1ccccc1C(=O)O)c1ccc(Cl)cc1	-4.1% (inactive)
CN1CC(O)c2cc(N=NC(N)=O)c(O)cc21 (stereo not given)	-7.25% (inactive)
CC(=O)OCCOCNC(=S)N/N=C(\C)c1cccs1	4.3% (inactive)
O=c1cc(C=Nc2ccc(-c3csc(-c4ccccc4)n3)cc2)[nH]c(=S)[nH]1	96.5% (active)
NC(=O)CC(N)C(=O)NC(Cc1ccccc1)C(=O)NC(Cc1ccccc1)NC(=O)C(Cc1c[nH]c2ccccc12)C(=O)O (stereo not given)	1.85% (inactive)
NN1C(=O)Cc2ccc(Cl)cc21	-3.15% (inactive)
COc1ccc2cc(C(=O)c3ccccc3)c(=O)oc2c1	12.2% (inactive)
Nc1nc(N)c(N=Nc2ccc(Cl)cc2Cl)c(=O)[nH]1	14.8% (inactive)
COc1ccc(-c2cc(=O)c3c([nH]2)CCCC3)cc1	-4.3% (inactive)
CCC1(CN(C)C)CC/C(=C\c2ccc(OC)c(OC)c2)C1=O (stereo not given)	7.8% (inactive)
CCCC1(CCC)OC(=O)C(CC)(CC)C(=O)O1	14.1% (inactive)
CCOC(=O)N1C=Cc2c(c3ccccc3n2C)N1C(=O)OCC	5.7% (inactive)
COc1ccc(C2(C(OC)OC)NC(=O)NC2=O)cc1 (stereo not given)	-0.7% (inactive)
Cc1ccc(C(=O)c2ccccc2C(=O)O)cc1C	9.2% (inactive)
CCN(CC)C(=O)COc1ccc(Cl)cc1C(C)C	14.9% (inactive)
CSc1ccc(OC(=O)Nc2ccc(Cl)c(Cl)c2)cc1C	94.7% (active)
CCCCN=C1Nc2nc(=NCCCC)nc3c(Br)cc(Br)c(n23)N1	-4.9% (inactive)
Cn1ccnc1CC(C)(O)c1ccccc1 (stereo not given)	-23.4% (inactive)
Cn1ccc2c3ccn(C)c3ccc21	-19.9% (inactive)

Structure (SMILES)	growth inhibition
COc1ccc(N=Nc2ccc(OC)cc2C)c(C)c1	10% (inactive)
NC(=O)NC(=S)NC(=O)c1ccccc1	-28.8% (inactive)
CCC1CN2CCc3cc(OC)c(OC)cc3C2CC1O (stereo not given)	44.4% (inactive)
COc1cc(C2c3cc4c(cc3[C@@H](Nc3ccc(C#N)cc3)C3COC(=O)[C@H]23)OCO4)cc(OC)c1O (stereo not given in full)	89% (active)
C=C(CN(C)C)C(=O)c1ccccc1OC	35.3% (inactive)
Cc1nc(N)nc(C)c1N=Nc1ccccc1Br	5.35% (inactive)
CC(C)(Cl)C1CCC(CC(Cl)(Cl)Cl)CC1 (stereo not given)	11.9% (inactive)
Cc1cccc(SC(=O)Nc2cc([N+](=O)[O-])ccc2Cl)c1	17.6% (inactive)
CC(=O)N1c2ccccc2C(C)(C)C1O (stereo not given)	-12.4% (inactive)
CC(NC(=O)CNC(=O)CN)C(N)=O (stereo not given)	8.25% (inactive)
COc1cc(Nc2nc3ccccc3nc2C(=O)O)cc(OC)c1OC	16.9% (inactive)
O=S(=O)(O)c1ccccc1/C=N\N=C\c1ccccc1S(=O)(=O)O	-6.4% (inactive)
NC(=O)N(CCO)/N=C/c1ccc([N+](=O)[O-])o1	33.6% (inactive)
CCOC1(C)OC2OC(COC(c3ccccc3)(c3ccccc3)c3ccccc3)C(OC(=O)c3ccccc3)C(OC(=O)c3ccccc3)C2O1 (stereo not given)	-5.9% (inactive)
C[N+](C)(C)c1ccc2ccccc2n1	-8.7% (inactive)
O=C(CNC(=O)OCc1ccccc1)NCC(=O)N1CCCC1C(=O)O (stereo not drawn) (Cbz-Gly-Gly-[ξP]-OH)	-3.65% (inactive)
CSCSCC(CO)NC(=O)/C(C)=C\c1c(C)[nH]c(=O)[nH]c1=O (stereo not given)	8.4% (inactive)
CCCCCOC(=O)c1cccnc1	0.7% (inactive)
O=C(/C=C/c1ccc2c(c1)OCO2)CC(=O)/C=C/c1ccc2c(c1)OCO2	-4.3% (inactive)
CCCCCCCCCCCCCCCCCN(C)C(=O)OCC	-7.15% (inactive)

— PubChem BioAssay (NCI)
